PRMT1 FP inh – PRMT1 methyltransferase inhibitors, primary screen, biochemical, fluorescence polarization. recombinant PRMT1, activity-based probe fluorescence polarization. inhibition, % at 2.79 µM. 1.3% of 370,000 active. AID 652257, 2013;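 active = inhibition above about 21% made by adding two undisclosed values, limit read from the data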
Target sequence (Q99873 whole entry, looked up): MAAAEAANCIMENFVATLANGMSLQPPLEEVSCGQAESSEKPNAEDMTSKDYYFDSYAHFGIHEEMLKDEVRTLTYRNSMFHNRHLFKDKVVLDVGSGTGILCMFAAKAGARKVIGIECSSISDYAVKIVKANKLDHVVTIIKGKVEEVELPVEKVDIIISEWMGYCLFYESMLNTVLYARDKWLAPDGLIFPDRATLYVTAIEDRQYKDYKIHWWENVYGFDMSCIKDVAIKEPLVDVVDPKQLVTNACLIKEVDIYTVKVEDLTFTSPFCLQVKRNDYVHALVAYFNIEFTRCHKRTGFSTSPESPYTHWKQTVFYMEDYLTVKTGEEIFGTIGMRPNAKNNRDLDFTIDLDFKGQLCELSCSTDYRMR
UHRF1 MBD2 ctr – UHRF1 methylated DNA binding inhibitors, primary screen, counter-screen for MBD2 inhibitor project, biochemical, TR-FRET, human UHRF1, single concentration; E3 ubiquitin-protein ligase UHRF1 (Homo sapiens), Q96T88; UHRF1 binding to methylated oligo; inhibition, % at 4.4 µM; 0.75% of 370,000 active; AID 687016, 2013;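 note: UHRF1 SRA domain binding a hemimethylated CpG hairpin DNA probe; 0% = median of test compound wells and 100% = reference inhibitor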
LEDGF integ inh – blockers of LEDGF/p75-dependent integrase strand transfer – biochemical, TR-FRET, high throughput, primary screen | HIV-1 integrase (with human LEDGF/p75) | TR-FRET IN-LEDGF/p75 DNA integration, Eu/Cy5 | inhibition, % at 3.7 µM | 0.64% of 370,000 active;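 active = inhibition above the screen-wide mean plus 3 SD, cut at about 13% in these data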;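 note: signal is the Cy5 over europium emission ratio at 671 and 618 nm; 0% = plate median of compound wells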
MBD2 inh – inhibitors of MBD2 binding to methylated DNA, primary screen, biochemical, TR-FRET, DNA-binding domain, human; inhibition, % at 4.4 µM; MBD2 binding to methylated oligonucleotide; 0.31% of 370,000 active; AID 686964, 2013; Methyl-CpG-binding domain protein 2 (Homo sapiens), Q9UBB5; in the data active = inhibition above about 13%
PRMT1 inh conf – PRMT1 methyltransferase inhibitors, confirmation, biochemical, fluorescence polarization, triplicate | shares compounds with PRMT1 FP inh | recombinant His-PRMT1, activity-based probe fluorescence polarization | inhibition, % at 2.79 µM | 42% of 3,300 active;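 active = mean inhibition across replicates above the hit cutoff derived for the earlier primary screen, cut at about 22% in these data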
UHRF1 ctr MBD2 – UHRF1 methylated DNA binding inhibitors, counter-screen for MBD2 inhibitor project, biochemical, TR-FRET, human UHRF1. UHRF1 binding to methylated oligonucleotide. inhibition, % at 4.4 µM. shares compounds with MBD2 inh. 25% of 1,000 active;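 note: UHRF1 SRA domain binding a labeled hemimethylated CpG hairpin DNA; 0% = vehicle only and 100% = reference inhibitor with vehicle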
MBD2 confirm – inhibitors of MBD2 binding to methylated DNA, confirmation, biochemical, TR-FRET, DNA-binding domain, human | shares compounds with MBD2 inh | TR-FRET MBD2-DBD binding to methylated oligonucleotide | inhibition, % at 4.4 µM | 26% of 1,000 active | AID 720531, 2013; in the data active = inhibition above about 14%
IN multimer up – HIV-1 IN multimer formation enhancers, counter-screen for LEDGF/p75 integration inhibitor project, biochemical, TR-FRET | shares compounds with LEDGF integ inh | TR-FRET HIV-1 integrase multimerization | activation, % at 7.7 µM | 17% of 2,000 active | AID 1053131, 2014; in the data active = activation above about 8.9%
TRFRET interf – TR-FRET optical interference artefacts, confirmation, artefact control for LEDGF/p75-dependent integration inhibitor project, biochemical, HIV-1 IN multimerization; 2,000 tested, under 10 active; TR-FRET optical interference counterscreen; inhibition, % at 7.7 µM; AID 1053135, 2014; shares compounds with LEDGF integ inh;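 active = inhibition above the mean over all tested compounds plus 3 SD, which no compound reached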;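 note: 0% = integrase with antibodies and DMSO and 100% = antibodies without integrase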
IN-LEDGF confirm – inhibitors of HIV-1 IN-LEDGF/p75 DNA integration, confirmation, biochemical, TR-FRET | shares compounds with LEDGF integ inh | TR-FRET LEDGF/p75-dependent HIV-1 integration | inhibition, % at 3.7 µM | 36% of 2,000 active | AID 1053136, 2014; in the data active = inhibition above about 14%
Numbers without * were called inactive; . = no result shown. Shown are actives, neighbours in structure and some others; about 2.5% of the full set was active somewhere. Cut-off read from the data, not from the text of the source, unless noted: active = inhibition above about 21%; inactive = the rest.

SMILES	PRMT1 FP inh	UHRF1 MBD2 ctr	LEDGF integ inh	MBD2 inh	PRMT1 inh conf	IN multimer up	TRFRET interf	IN-LEDGF confirm	others
O=C(O)CSc1cc(NS(=O)(=O)c2cccc([N+](=O)[O-])c2)c2ccccc2c1O	62*	2	16*	-9	95*	4	-15	63*
Cc1ccc(C(=O)NC2CCN(CC(=O)NC3CCC(C)CC3)CC2)cc1 (configuration not stated)	0	-3	-3	2	.	.	.	.
CCOc1cc(/C=C2\C(=O)N(Cc3ccco3)C(C)=C2C(=O)OC)ccc1O	46*	1	14*	-9	15	1	-5	-4
Fc1ccc(Nc2cncc(-c3ccsc3)c2)cc1Cl	25*	12	38*	5	2	0	0	16*
Cc1nn(CCC(=O)NNC(=O)Nc2ccc(F)cc2)c(C)c1[N+](=O)[O-]	-2	2	3	-2	.	.	.	.
Cc1[nH]n(-c2ccccc2)c(=O)c1C(C[N+](=O)[O-])c1ccccc1Cl (configuration not stated)	0	-8	-3	-8	.	.	.	.
O=C(Nc1ccc(C(=O)O)cc1)/C(=C\c1ccco1)NC(=O)c1ccc(Br)cc1	34*	10	14*	5	3	0	2	2
O=C(NCCN1CCOCC1)c1cccc2c1C(=O)c1ccc(N3CCCC3)cc1S2(=O)=O	8	-24	1	-15	.	.	.	.
O=C(O)c1ccc(-n2cccc2/C=C2/NC(=O)N(c3cccc(Cl)c3)C2=O)cc1	29*	81*	33*	39*	5	13*	-63	31*	UHRF1 ctr MBD2=78*;MBD2 confirm=49*
Nc1nc2ccccc2cc1C(=O)NCc1cccs1	5	-1	-4	3	.	.	.	.
CC1=NN2C(=N)/C(=C\c3ccc(SCc4ccccc4)o3)C(=O)N=C2S1	5	2	3	-1	.	.	.	.
O=C(c1cnn2c(C(F)(F)F)cc(-c3cccs3)nc12)N1CCCC1	0	3	0	1	.	.	.	.
Cc1cccc(/C=N/NC(=O)C(C)Nc2cccc3ccccc23)n1 (configuration not stated)	26*	3	32*	0	2	2	-12	-7
O=c1ccc2[n+]([O-])c3ccc(O)cc3oc-2c1	119*	78*	61*	28*	69*	.	.	.	UHRF1 ctr MBD2=73*;MBD2 confirm=31*
Nc1nnn(CC(=O)N/N=C/C=C/c2ccccc2)n1	0	0	-3	-3	.	.	.	.

Screening data as filed in PubChem BioAssay.
